Hit rate of the full screen: of about 5,500 compounds, about 2,000 (36%) were called active. About 18% were inconclusive and are not listed. Cut-off read from the data, not from the text of the source: active = normalized growth mostly below about 0.91 (no sharp cut-off); inconclusive = no clear call, values can overlap the other calls; inactive = mostly above about 0.92. The list shows a part of the results.
Assay: chemical genetic growth profiling, strain panel (AID 1159580);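 note: tested at 20 µM; growth read once vehicle control cultures reached saturation at 30 °C; 1 = growth at the plate median or of vehicle wells; lower values mean less growth of the strain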
Details: growth OD

Measured: normalized growth

CC(C)=CCC/C(C)=C/CO
inactive: S. cerevisiae deletion strains, locus YJR075W, strain HOC1, active compounds read low 1.01 | S. cerevisiae deletion strains, locus YKL009W, strain mrt4, active compounds read low 0.918 | S. cerevisiae deletion strains, locus YKL068W, active compounds read low 0.993 | S. cerevisiae deletion strains, locus YKL085W, strain MDH1 (second series), active compounds read low 0.98 | S. cerevisiae deletion strains, locus YKL085W, strain MDH1, active compounds read low 0.98 | S. cerevisiae deletion strains, locus YKL160W, strain elf1, active compounds read low 1.01 | S. cerevisiae deletion strains, locus YKL190W, strain CNB1, active compounds read low 1.01 | S. cerevisiae deletion strains, locus YKR001C, strain vps1, active compounds read low 0.99 | S. cerevisiae deletion strains, locus YKR026C, strain gcn3, active compounds read low 0.985 | S. cerevisiae deletion strains, locus YKR091W, strain srl3, active compounds read low 0.986 | S. cerevisiae deletion strains, locus YLL001W, strain dnm1, active compounds read low 0.994 | S. cerevisiae deletion strains, locus YLL026W, active compounds read low 0.998 | S. cerevisiae deletion strains, locus YLL041C, strain sdh2, active compounds read low 0.98 | S. cerevisiae deletion strains, locus YLR027C, strain aat2, active compounds read low 0.996 | S. cerevisiae deletion strains, locus YLR039C, strain RIC1, active compounds read low 1.01 | S. cerevisiae deletion strains, locus YLR058C, strain SHM2, active compounds read low 1.01 | S. cerevisiae deletion strains, locus YLR102C, strain apc9, active compounds read low 0.991 | S. cerevisiae deletion strains, locus YLR113W, strain HOG1, active compounds read low 0.984 | S. cerevisiae deletion strains, locus YLR221C, strain rsa3, active compounds read low 0.947 | S. cerevisiae deletion strains, locus YLR258W, strain gsy2, active compounds read low 1 | S. cerevisiae deletion strains, locus YLR262C, strain YPT6 (second series), active compounds read low 0.978 | S. cerevisiae deletion strains, locus YLR262C, strain YPT6, active compounds read low 1.03 | S. cerevisiae deletion strains, locus YLR268W, strain sec22, active compounds read low 0.966 | S. cerevisiae deletion strains, locus YLR320W, strain mms22, active compounds read low 0.96 | S. cerevisiae deletion strains, locus YLR330W, strain CHS5, active compounds read low 1.01 | S. cerevisiae deletion strains, locus YLR342W, strain FKS1 (second series), active compounds read low 1.04 | S. cerevisiae deletion strains, locus YLR342W, strain FKS1, active compounds read low 0.974 | S. cerevisiae deletion strains, locus YLR357W, strain rsc2, active compounds read low 0.986 | S. cerevisiae deletion strains, locus YLR370C, strain arc18, active compounds read low 0.983 | S. cerevisiae deletion strains, locus YLR371W, strain rom2, active compounds read low 0.985 | S. cerevisiae deletion strains, locus YLR384C, strain iki3, active compounds read low 0.981 | S. cerevisiae deletion strains, locus YLR418C, strain cdc73, active compounds read low 0.975 | S. cerevisiae deletion strains, locus YML016C, strain PPZ1, active compounds read low 1.02 | S. cerevisiae deletion strains, locus YML032C, strain rad52, active compounds read low 0.991 | S. cerevisiae deletion strains, locus YML120C, strain ndi1, active compounds read low 1.01 | S. cerevisiae deletion strains, locus YML124C, strain tub3, active compounds read low 0.991 | S. cerevisiae deletion strains, locus YMR058W, strain fet3, active compounds read low 0.972 | S. cerevisiae deletion strains, locus YMR078C, strain ctf18, active compounds read low 0.98 | S. cerevisiae deletion strains, locus YMR125W, strain sto1, active compounds read low 1.01 | S. cerevisiae deletion strains, locus YMR129W, active compounds read low 0.994 | S. cerevisiae deletion strains, locus YMR205C, strain PFK2, active compounds read low 1.01 | S. cerevisiae deletion strains, locus YMR223W, strain ubp8, active compounds read low 1.01 | S. cerevisiae deletion strains, locus YMR231W, strain pep5, active compounds read low 0.983 | S. cerevisiae deletion strains, locus YMR263W, strain SAP30, active compounds read low 1.02 | S. cerevisiae deletion strains, locus YMR307W, strain GAS1, active compounds read low 1.01 | S. cerevisiae deletion strains, locus YNL067W, strain RPL9B, active compounds read low 1.01 | S. cerevisiae deletion strains, locus YNL071W, strain lat1, active compounds read low 0.988 | S. cerevisiae deletion strains, locus YNL128W, strain TEP1, active compounds read low 1.01 | S. cerevisiae deletion strains, locus YNL153C, strain GIM3, active compounds read low 0.998 | S. cerevisiae deletion strains, locus YNL183C, strain NPR1, active compounds read low 0.991 | S. cerevisiae deletion strains, locus YNL209W, strain ssb2, active compounds read low 0.99 | S. cerevisiae deletion strains, locus YNL233W, strain BNI4, active compounds read low 1.01 | S. cerevisiae deletion strains, locus YNL248C, strain rpa49, active compounds read low 0.969 | S. cerevisiae deletion strains, locus YNL250W, strain rad50, active compounds read low 0.992 | S. cerevisiae deletion strains, locus YNL271C, strain bni1, active compounds read low 0.975 | S. cerevisiae deletion strains, locus YNL298W, strain CLA4, active compounds read low 0.991 | S. cerevisiae deletion strains, locus YNL307C, strain MCK1, active compounds read low 1 | S. cerevisiae deletion strains, locus YNL322C, strain KRE1 (second series), active compounds read low 0.984 | S. cerevisiae deletion strains, locus YNL322C, strain KRE1, active compounds read low 1.01 | S. cerevisiae deletion strains, locus YNR049C, strain mso1, active compounds read low 0.984 | S. cerevisiae deletion strains, locus YNR052C, strain pop2, active compounds read low 0.987 | S. cerevisiae deletion strains, locus YOL006C, strain TOP1, active compounds read low 0.999 | S. cerevisiae deletion strains, locus YOL012C, strain htz1 0.813 | S. cerevisiae deletion strains, locus YOL147C, strain pex11, active compounds read low 0.996 | S. cerevisiae deletion strains, locus YOR001W, strain rrp6, active compounds read low 0.923 | S. cerevisiae deletion strains, locus YOR061W, strain CKA2, active compounds read low 1.02 | S. cerevisiae deletion strains, locus YOR069W, strain VPS5, active compounds read low 1.01 | S. cerevisiae deletion strains, locus YOR070C, strain gyp1, active compounds read low 0.987 | S. cerevisiae deletion strains, locus YOR080W, strain dia2, active compounds read low 0.987 | S. cerevisiae deletion strains, locus YOR083W, strain WHI5, active compounds read low 1.02 | S. cerevisiae deletion strains, locus YOR106W, strain vam3, active compounds read low 1.02 | S. cerevisiae deletion strains, locus YOR136W, strain idh2, active compounds read low 0.994 | S. cerevisiae deletion strains, locus YOR144C, strain elg1, active compounds read low 0.994 | S. cerevisiae deletion strains, locus YOR184W, strain ser1, active compounds read low 0.949 | S. cerevisiae deletion strains, locus YOR231W, strain MKK1, active compounds read low 0.983 | S. cerevisiae deletion strains, locus YOR265W, strain rbl2, active compounds read low 0.989 | S. cerevisiae deletion strains, locus YOR270C, strain vph1, active compounds read low 0.953 | S. cerevisiae deletion strains, locus YOR290C, strain snf2, active compounds read low 1 | S. cerevisiae deletion strains, locus YOR316C, strain cot1, active compounds read low 0.992 | S. cerevisiae deletion strains, locus YPL051W, strain arl3, active compounds read low 0.996 | S. cerevisiae deletion strains, locus YPL055C, strain LGE1, active compounds read low 1.04 | S. cerevisiae deletion strains, locus YPL078C, strain atp4, active compounds read low 1.01 | S. cerevisiae deletion strains, locus YPL106C, strain sse1, active compounds read low 0.977 | S. cerevisiae deletion strains, locus YPL240C, strain hsp82, active compounds read low 0.99 | S. cerevisiae deletion strains, locus YPL241C, strain CIN2, active compounds read low 1 | S. cerevisiae deletion strains, locus YPL256C, strain CLN2, active compounds read low 1.05 | S. cerevisiae deletion strains, locus YPR119W, strain clb2, active compounds read low 0.991 | S. cerevisiae deletion strains, locus YPR141C, strain kar3, active compounds read low 0.991 | S. cerevisiae deletion strains, locus YPR163C, strain tif3, active compounds read low 0.987 | S. cerevisiae deletion strains, locus YPR167C, strain met16, active compounds read low 0.995 | S. cerevisiae deletion strains, strain wtn01, active compounds read low 0.987 | S. cerevisiae strains, strain wild type, active compounds read low 1.02

Reference: PubChem BioAssay AID1159580 (chemical genetic matrix, 2015)
